Assay results: ChEMBL document CHEMBL3988442, “University of Dundee, Small-Polar-MMV Screening Library” (2021)
For some assays here: Results with a measured potency or affinity are listed apart.

Experiments:
Parameters in all cases: scale not given: direction of the effect not stated beside the values
[1] = biological target: Protein translocase subunit SecA (Escherichia coli (strain K12)) (UniProt P10408); assay: Assay to Identify E. coli SecA ATPase Inhibitors; type: functional; conditions: 30 µM
Chain of Protein translocase subunit SecA (Escherichia coli (strain K12)) (P10408 whole entry): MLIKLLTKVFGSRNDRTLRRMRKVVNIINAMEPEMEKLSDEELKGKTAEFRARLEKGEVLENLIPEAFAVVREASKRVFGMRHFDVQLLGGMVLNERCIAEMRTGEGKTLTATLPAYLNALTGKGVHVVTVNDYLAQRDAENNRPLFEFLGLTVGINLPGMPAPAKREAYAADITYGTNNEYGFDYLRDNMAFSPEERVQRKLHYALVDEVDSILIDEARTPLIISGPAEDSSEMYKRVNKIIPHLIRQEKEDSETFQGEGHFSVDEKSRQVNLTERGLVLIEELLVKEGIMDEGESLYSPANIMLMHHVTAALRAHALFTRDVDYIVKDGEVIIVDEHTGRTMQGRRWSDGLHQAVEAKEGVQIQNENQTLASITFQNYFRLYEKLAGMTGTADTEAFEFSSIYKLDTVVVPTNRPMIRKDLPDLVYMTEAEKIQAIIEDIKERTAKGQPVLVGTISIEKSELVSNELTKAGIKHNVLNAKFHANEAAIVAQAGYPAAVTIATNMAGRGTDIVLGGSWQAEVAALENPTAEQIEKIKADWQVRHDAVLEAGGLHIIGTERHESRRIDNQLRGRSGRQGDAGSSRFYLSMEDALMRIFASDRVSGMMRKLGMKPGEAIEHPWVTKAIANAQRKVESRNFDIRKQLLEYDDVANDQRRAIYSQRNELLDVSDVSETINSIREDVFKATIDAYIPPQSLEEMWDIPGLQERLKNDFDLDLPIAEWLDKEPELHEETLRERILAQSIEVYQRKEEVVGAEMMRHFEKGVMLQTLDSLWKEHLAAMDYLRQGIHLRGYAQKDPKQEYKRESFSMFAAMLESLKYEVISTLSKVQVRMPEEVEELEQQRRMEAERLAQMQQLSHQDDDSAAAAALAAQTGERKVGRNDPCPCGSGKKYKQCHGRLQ

[2] = biological target: T1, Ubiquitin-activating enzyme e1, putative (Leishmania donovani (strain BPK282A1)) (UniProt E9BSI1); assay: Leishmania donovani Ubiquitin Activating Enzyme (LdE1); type: functional; conditions: 30 µM
T1 sequence (whole entry): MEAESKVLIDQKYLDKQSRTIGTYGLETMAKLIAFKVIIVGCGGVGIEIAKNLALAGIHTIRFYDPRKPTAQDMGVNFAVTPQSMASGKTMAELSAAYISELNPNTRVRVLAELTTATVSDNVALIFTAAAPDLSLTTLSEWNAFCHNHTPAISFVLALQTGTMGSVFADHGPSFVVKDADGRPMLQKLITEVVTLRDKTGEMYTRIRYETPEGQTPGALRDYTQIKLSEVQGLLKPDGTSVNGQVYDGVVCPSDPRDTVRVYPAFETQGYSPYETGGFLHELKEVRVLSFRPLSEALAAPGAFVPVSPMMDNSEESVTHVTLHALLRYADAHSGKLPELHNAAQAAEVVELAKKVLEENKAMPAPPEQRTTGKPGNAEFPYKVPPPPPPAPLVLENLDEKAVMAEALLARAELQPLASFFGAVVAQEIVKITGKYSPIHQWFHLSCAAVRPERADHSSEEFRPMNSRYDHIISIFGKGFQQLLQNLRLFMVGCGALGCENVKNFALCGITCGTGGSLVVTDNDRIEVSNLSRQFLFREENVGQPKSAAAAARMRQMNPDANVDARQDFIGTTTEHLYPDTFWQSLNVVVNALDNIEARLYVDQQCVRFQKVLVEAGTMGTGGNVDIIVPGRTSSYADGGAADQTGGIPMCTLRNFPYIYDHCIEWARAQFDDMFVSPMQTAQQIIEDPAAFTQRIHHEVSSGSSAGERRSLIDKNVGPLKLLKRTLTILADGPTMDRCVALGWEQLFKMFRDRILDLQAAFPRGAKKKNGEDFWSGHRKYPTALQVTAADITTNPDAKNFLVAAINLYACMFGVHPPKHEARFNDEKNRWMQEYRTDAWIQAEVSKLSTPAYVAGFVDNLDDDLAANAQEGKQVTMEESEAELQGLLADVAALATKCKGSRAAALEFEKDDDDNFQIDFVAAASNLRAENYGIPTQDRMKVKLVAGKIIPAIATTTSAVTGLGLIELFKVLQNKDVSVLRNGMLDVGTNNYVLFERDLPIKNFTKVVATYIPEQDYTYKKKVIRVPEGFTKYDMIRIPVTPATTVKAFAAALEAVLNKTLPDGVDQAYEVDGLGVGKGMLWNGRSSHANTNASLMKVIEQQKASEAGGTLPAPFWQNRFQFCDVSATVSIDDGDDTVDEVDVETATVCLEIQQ

[3] = biological target: AMP-activated protein kinase, AMPK (Homo sapiens) (UniProt P54646+O43741+P54619+Q9UGJ0+Q9Y478+Q13131+Q9UGI9); assay: AMP-dependent Kinase enzyme assay. An in vitro enzyme assay that detects ADP turnover that is directly proportional to AMPK activity. This uses naive AMPK that is activated during the assay with MK-8722; type: functional; conditions: 30 µM
[4] = biological target: Sialic acid-binding Ig-like lectin 9 (Homo sapiens) (UniProt Q9Y336); assay: Hs-Siglec9 ALPHAscreen SOP 20170721; conditions: 10 µM
Chain of Sialic acid-binding Ig-like lectin 9 (Homo sapiens) (Q9Y336 whole entry): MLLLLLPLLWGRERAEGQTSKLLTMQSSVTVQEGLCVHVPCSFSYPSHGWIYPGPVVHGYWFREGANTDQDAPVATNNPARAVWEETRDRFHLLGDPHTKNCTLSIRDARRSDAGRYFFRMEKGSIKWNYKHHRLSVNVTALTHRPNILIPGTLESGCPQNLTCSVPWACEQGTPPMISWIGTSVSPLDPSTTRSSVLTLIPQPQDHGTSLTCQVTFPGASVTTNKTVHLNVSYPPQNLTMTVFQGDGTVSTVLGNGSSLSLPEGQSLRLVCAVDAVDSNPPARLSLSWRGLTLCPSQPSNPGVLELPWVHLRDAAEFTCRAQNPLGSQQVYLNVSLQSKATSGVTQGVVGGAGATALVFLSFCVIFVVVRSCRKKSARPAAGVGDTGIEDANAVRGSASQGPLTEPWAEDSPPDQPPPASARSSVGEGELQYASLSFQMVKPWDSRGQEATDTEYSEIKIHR

[5] = tested on: Trypanosoma cruzi; assay: Trypanosoma cruzi phosphomannomutase and mannose-1-phosphate guanylyltransferase assay; type: functional; conditions: 10 µM
[6] = biological target: T2, Arginase-2, mitochondrial (Homo sapiens) (UniProt P78540); assay: in vitro enzyme assay to detect the production of urea directly proportional to the activity of Arginase II; type: functional; conditions: 33.3 µM; also: in the data most compounds retested in dose-response had high values
T2 sequence (whole entry): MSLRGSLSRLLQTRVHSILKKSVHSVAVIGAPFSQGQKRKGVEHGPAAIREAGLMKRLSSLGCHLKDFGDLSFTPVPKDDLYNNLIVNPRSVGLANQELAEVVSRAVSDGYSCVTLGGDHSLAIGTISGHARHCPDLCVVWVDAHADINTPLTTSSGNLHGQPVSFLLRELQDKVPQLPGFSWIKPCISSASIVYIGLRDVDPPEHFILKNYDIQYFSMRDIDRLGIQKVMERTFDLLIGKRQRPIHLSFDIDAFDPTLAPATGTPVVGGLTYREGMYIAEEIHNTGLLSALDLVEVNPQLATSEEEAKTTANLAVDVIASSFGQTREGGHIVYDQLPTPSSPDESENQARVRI

[7] = biological target: T3, Proteasome subunit beta (Trypanosoma cruzi) (UniProt O96673); assay: Trypanosoma cruzi proteasome chymotrypsin-like activity (TcProtChymo) assay.; also: in the data most compounds retested in dose-response had high values; type: functional; conditions: 9.37 µM
T3 sequence (whole entry): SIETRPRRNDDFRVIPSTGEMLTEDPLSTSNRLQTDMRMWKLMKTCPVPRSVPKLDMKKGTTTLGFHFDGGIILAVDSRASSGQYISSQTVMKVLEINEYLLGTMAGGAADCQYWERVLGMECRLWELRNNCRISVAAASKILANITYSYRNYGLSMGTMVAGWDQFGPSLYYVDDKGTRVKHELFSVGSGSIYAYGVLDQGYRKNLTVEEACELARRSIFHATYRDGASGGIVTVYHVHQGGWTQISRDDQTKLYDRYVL

[8] = organism: Homo sapiens; assay: To identify inhibition of the IFN signalling (Jak-Stat) pathway via expression of an eGFP reporter gene under the control of an IFN-stimulated response element (ISRE) containing MxA promoter.; type: functional; conditions: 30 µM
[9] = biological target: T4, Tyrosyl-tRNA synthetase, putative (Trypanosoma cruzi (strain CL Brener)) (UniProt Q4DSP6); assay: Trypanosoma cruzi tyrosyl tRNA synthetase (TcYRS) _High Tyrosine SOP; type: functional; conditions: 30 µM; also: in the data most compounds retested in dose-response had high values
T4 sequence (whole entry): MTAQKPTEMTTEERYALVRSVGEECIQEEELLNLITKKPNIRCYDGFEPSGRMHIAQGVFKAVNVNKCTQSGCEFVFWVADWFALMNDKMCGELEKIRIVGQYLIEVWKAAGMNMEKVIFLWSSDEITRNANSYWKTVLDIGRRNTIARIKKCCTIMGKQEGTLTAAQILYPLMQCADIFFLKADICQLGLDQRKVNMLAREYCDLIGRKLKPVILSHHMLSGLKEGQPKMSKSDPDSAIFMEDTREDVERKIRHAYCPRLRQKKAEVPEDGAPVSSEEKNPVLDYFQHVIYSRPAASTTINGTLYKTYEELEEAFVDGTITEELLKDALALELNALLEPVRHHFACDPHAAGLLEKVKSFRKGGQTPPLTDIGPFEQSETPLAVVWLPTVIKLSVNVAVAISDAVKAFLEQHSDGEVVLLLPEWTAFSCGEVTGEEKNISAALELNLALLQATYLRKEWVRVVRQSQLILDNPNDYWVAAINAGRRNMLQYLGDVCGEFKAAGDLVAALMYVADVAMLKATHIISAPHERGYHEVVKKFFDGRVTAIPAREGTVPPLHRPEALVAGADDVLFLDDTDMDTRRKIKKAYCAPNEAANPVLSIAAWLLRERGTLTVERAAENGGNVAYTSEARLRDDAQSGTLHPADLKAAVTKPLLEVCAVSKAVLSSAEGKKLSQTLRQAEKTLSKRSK

[10] = biological target: T4, Tyrosyl-tRNA synthetase, putative (Trypanosoma cruzi (strain CL Brener)); assay: Trypanosoma cruzi tyrosyl tRNA synthetase (TcYRS) SOP; type: functional; conditions: 30 µM
[11] = biological target: Chromo domain-containing protein 1 (Saccharomyces cerevisiae (strain ATCC 204508 / S288c) (Baker's yeast)) (UniProt P32657); assay: ScCHD-1 Enzyme Inhibition Assay; type: functional; conditions: 30 µM; also: in the data most compounds retested in dose-response had high values
Chain of Chromo domain-containing protein 1 (Saccharomyces cerevisiae (strain ATCC 204508 / S288c) (Baker's yeast)) (P32657 whole entry, the tested form may be a part): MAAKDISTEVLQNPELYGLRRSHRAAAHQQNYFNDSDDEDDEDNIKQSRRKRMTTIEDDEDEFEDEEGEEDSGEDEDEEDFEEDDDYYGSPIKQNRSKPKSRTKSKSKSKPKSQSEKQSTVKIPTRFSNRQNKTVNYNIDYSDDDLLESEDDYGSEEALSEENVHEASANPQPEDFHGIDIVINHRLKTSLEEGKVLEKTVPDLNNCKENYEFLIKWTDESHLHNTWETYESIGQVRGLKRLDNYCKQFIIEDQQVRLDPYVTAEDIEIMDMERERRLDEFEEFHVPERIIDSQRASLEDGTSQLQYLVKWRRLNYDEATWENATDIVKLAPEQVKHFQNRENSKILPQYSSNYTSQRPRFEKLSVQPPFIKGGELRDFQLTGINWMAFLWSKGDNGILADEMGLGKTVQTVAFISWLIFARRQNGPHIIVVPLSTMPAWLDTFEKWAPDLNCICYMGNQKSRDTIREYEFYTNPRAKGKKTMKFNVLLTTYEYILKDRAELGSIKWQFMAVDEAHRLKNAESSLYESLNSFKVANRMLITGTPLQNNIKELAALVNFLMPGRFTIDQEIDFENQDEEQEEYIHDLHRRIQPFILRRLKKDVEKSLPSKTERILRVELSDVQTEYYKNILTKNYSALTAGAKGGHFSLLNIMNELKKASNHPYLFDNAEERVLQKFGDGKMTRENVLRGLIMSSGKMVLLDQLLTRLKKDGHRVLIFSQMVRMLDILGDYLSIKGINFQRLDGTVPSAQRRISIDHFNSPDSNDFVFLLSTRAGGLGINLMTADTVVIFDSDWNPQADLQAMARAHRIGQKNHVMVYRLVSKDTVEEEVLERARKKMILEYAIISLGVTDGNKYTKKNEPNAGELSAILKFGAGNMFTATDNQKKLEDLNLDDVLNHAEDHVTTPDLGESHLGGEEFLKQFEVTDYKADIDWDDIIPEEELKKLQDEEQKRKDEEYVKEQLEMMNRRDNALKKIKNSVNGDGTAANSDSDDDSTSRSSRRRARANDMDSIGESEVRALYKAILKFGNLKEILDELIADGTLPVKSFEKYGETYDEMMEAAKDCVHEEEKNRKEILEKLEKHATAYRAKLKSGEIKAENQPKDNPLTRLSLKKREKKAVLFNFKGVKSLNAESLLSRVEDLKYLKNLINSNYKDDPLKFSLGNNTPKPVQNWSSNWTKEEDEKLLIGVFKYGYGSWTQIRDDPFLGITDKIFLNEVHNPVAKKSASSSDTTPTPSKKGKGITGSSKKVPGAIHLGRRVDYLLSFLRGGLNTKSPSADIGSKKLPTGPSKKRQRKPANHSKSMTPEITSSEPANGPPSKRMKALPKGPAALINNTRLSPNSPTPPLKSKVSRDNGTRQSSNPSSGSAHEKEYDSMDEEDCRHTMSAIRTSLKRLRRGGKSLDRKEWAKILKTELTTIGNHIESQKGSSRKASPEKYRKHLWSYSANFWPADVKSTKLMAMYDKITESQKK

Row | SMILES | Percent Effect [1] | Percent Effect [2] | Percent Effect [3] | Percent Effect [4] | Percent Effect [5] | Percent Effect [6] | Percent Effect [7] | Percent Effect [8] | Percent Effect [9] | Percent Effect [10] | Percent Effect [11]
1 | Cc1ncc(CN(C)CC2CCCN2c2cccnn2)s1 (stereo not given) | -4.33% | 1.27% | -16.7% | 0.813% | 3.79% | -0.645% | 25.6% | 0.297% | 9.38% | 2.53% | -37.9%
2 | Cc1nc(C)n(CC2CCCCN2Cc2nnc(C3CC3)o2)n1 (stereo not given) | 0.312% | 2.6% | 3.13% | 1.14% | 3.37% | 0.712% | 1.69% | 1.94% | 0.971% | 7.32% | -9.02%
3 | CCc1nnc2n1CCN(Cc1csc(-c3ccsc3)n1)C2 | -1.79% | -6.94% | 1.22% | -3.25% | 0.68% | 0.883% | 13.5% | -14.4% | 4.21% | 2.56% | -0.47%
4 | O=C(c1cccc2c1OCO2)N1CCCC1Cn1cccn1 (stereo not given) | -4.17% | -2.6% | 1.97% | 4.11% | -1.47% | -1.9% | 6.55% | 14.8% | 3.81% | 9.41% | -8.43%
5 | COc1ccc(Cl)cc1C(=O)N1CCCC(n2nc(C)nc2C)C1 (stereo not given) | -3.26% | 0% | 9.49% | -8.91% | -6.33% | -3.8% | -4.5% | 16.6% | -2.46% | -3.8% | 2.53%
6 | COc1ccc(-c2nc(CN3CCOCS3(=O)=O)c(C)o2)cc1 | -1.22% | 8% | -8.87% | 2.98% | -4.58% | -3.12% | 14.8% | 10.4% | 2.73% | 8.64% | -5.54%
7 | CCc1nnsc1C(=O)N1CCCN(Cc2nccn2C)CC1 | -2.29% | -96.1% | 4.85% | 9.93% | 3.04% | 0.632% | 2.18% | 3.59% | 1.91% | -2.35% | -8.53%
8 | Cc1ccc(N2CC3(COCCN(Cc4cccnc4)C3)OCC2=O)s1 (stereo not given) | -6.13% | 2.6% | 20.6% | -4.32% | -2.27% | 0.645% | 4.18% | 21.4% | -2.12% | -3.85% | -1.59%
9 | CCc1nc(C2CCCN(C(=O)c3ccc4[nH]nnc4c3)C2)no1 (stereo not given) | -3.01% | 0% | 1.62% | 0.134% | -4.8% | 4% | 17.2% | 11.3% | 0% | 0% | -11.2%
10 | Cc1ccc(NC2CCN(C(=O)c3cccn3C)CC2)nn1 | -10.3% | 7.79% | -16.9% | 19.7% | 11.2% | 2.85% | 18.4% | 26.6% | 10.7% | 24.4% | -12.9%
